{"source": "PubChem BioAssay AID1211", "about": "(NMMLSC, 2008)", "molecular_target": "Estrogen receptor (Homo sapiens) (UniProt P03372)", "sequence (P03372 whole entry, looked up)": "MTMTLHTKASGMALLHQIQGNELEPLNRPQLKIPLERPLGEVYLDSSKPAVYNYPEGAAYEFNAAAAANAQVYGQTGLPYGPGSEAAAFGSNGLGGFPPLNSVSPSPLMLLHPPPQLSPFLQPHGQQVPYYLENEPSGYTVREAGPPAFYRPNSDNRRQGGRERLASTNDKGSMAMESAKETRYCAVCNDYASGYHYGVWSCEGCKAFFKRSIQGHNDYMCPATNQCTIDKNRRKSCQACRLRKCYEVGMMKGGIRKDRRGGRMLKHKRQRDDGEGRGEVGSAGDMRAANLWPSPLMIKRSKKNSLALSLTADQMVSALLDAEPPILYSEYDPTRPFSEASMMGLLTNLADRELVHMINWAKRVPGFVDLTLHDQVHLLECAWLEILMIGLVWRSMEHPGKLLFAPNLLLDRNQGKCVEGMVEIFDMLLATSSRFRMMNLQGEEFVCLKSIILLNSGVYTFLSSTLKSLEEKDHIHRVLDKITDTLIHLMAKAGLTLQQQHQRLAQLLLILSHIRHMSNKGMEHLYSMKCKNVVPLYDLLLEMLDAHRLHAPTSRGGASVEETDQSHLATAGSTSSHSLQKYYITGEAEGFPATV", "experiment": "displacement of fluorescent estrogen from ERalpha – cell-based, Cos7 ERalpha-GFP, flow cytometry, primary screen (AID 1211);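 further: 0% = DMSO vehicle wells and 100% = no E2-Alexa633 signal left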", "settings": "fluorescent ligand competition, stronger effect = higher value", "note": "Activity calls are given as the source filed them. How the calls were made is not given here.", "data": [{"smiles": "FC(F)(F)c1ccc2c(c1)C1C=CCC1C(c1ccncc1)N2", "note": "(centres undefined)", "values": [{"measurement": "inhibition of ligand binding", "setting": "at 10 µM", "result": "61% (inactive)"}, {"measurement": "inhibition of ligand binding", "setting": "binding inhibition, at 0.1 µM", "result": 27, "unit": "%"}]}, {"smiles": "O=C(Nc1ccc2oc(-c3ccccc3F)nc2c1)c1cncc(Br)c1", "values": [{"measurement": "inhibition of ligand binding", "setting": "at 10 µM", "result": "41% (inactive)"}, {"measurement": "inhibition of ligand binding", "setting": "binding inhibition, at 0.1 µM", "result": 38, "unit": "%"}]}, {"smiles": "Cc1cc(=O)[nH]c(SCC(=O)NCc2ccco2)n1", "values": [{"measurement": "inhibition of ligand binding", "setting": "at 10 µM", "result": "19% (inactive)"}, {"measurement": "inhibition of ligand binding", "setting": "binding inhibition, at 0.1 µM", "result": 8, "unit": "%"}]}, {"smiles": "CCOC(=O)Cc1cc(=O)n2[nH]c(-c3ccc(C)cc3)cc2n1", "values": [{"measurement": "inhibition of ligand binding", "setting": "at 10 µM", "result": "0% (inactive)"}, {"measurement": "inhibition of ligand binding", "setting": "binding inhibition, at 0.1 µM", "result": 25, "unit": "%"}]}, {"smiles": "Cn1nnnc1SCC(=O)Nc1nc(-c2ccccc2)c(-c2ccccc2)o1", "values": [{"measurement": "inhibition of ligand binding", "setting": "at 10 µM", "result": "45% (inactive)"}, {"measurement": "inhibition of ligand binding", "setting": "binding inhibition, at 0.1 µM", "result": 7, "unit": "%"}]}, {"smiles": "NNc1nc2sc3c(c2c(=O)[nH]1)CCc1ccccc1-3", "values": [{"measurement": "inhibition of ligand binding", "setting": "at 10 µM", "result": "55% (inactive)"}, {"measurement": "inhibition of ligand binding", "setting": "binding inhibition, at 0.1 µM", "result": 28, "unit": "%"}]}, {"smiles": "Cc1nc2ccccc2c(=O)n1/N=C/c1c(O)ccc2oc3c(c12)CCCC3", "values": [{"measurement": "inhibition of ligand binding", "setting": "at 10 µM", "result": "48% (inactive)"}, {"measurement": "inhibition of ligand binding", "setting": "binding inhibition, at 0.1 µM", "result": 52, "unit": "%"}]}, {"smiles": "COc1ccc(C2CC(c3ccccc3)=NN2c2ccc(N)cc2)cc1", "note": "(centres undefined)", "values": [{"measurement": "inhibition of ligand binding", "setting": "at 10 µM", "result": "19% (inactive)"}, {"measurement": "inhibition of ligand binding", "setting": "binding inhibition, at 0.1 µM", "result": 47, "unit": "%"}]}, {"smiles": "O=c1cc(-c2ccc(O)c(-c3c(O)cc(O)c4c(=O)cc(-c5ccc(O)cc5)oc34)c2)oc2cc(O)cc(O)c12", "values": [{"measurement": "inhibition of ligand binding", "setting": "at 10 µM", "result": "24% (inactive)"}, {"measurement": "inhibition of ligand binding", "setting": "binding inhibition, at 0.1 µM", "result": 9, "unit": "%"}]}, {"smiles": "CCN(CC)CCCNC(=O)c1nn(-c2ccccc2OC)c(=O)c2ccccc12", "values": [{"measurement": "inhibition of ligand binding", "setting": "at 10 µM", "result": "39% (inactive)"}, {"measurement": "inhibition of ligand binding", "setting": "binding inhibition, at 0.1 µM", "result": 62, "unit": "%"}]}, {"smiles": "ON=C1/C(=N\\O)CC2(C/C1=N/O)OCCO2", "values": [{"measurement": "inhibition of ligand binding", "setting": "at 10 µM", "result": "33% (inactive)"}, {"measurement": "inhibition of ligand binding", "setting": "binding inhibition, at 0.1 µM", "result": 48, "unit": "%"}]}, {"smiles": "Cn1c(SCc2cc(=O)n3cc(Br)ccc3n2)nnc1C1COc2ccccc2O1", "note": "(centres undefined)", "values": [{"measurement": "inhibition of ligand binding", "setting": "at 10 µM", "result": "19% (inactive)"}, {"measurement": "inhibition of ligand binding", "setting": "binding inhibition, at 0.1 µM", "result": 27, "unit": "%"}]}]}
